Source: PubChem
In the library only some 19% were active in any assay of this set; here they are far more common.
ELG1 DNA repair = blocks ELG1-dependent DNA repair in HEK293T cells | hit rate 2.3% among 330,000 | HEK293T ELG1-luciferase reporter, luminescence, 16 h; DNA damage induced by 5-fluorouridine | Potency, µM (series often up to 46.1 µM), inactives show at the highest dose activity change, negative = inhibition, usual class: inhibitors; further: potency means the concentration at half of the fitted maximal effect; nearly all actives have a fitted effect of over 55% in size
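Luminescence from the luciferase reporter, measured 30 min after ONE-Glo reagent at room temperature, was the read-out. Beforehand, 2,000 cells per well were exposed for 16 hr at 37 °C to 5-fluorouridine together with compound or vehicle.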
IL-1B inflam inh = inflammasome signaling inhibition, IL-1 beta readout. THP-1 LPS/ATP IL-1B secretion, AlphaLISA, 16 h; active compounds read low. activity change, % at 57.5 µM. hit rate 4.7% among 360,000. AID 743279; in the data active means activity change below about -50%; inconclusive means mostly about -30% to -49%
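Secreted IL-1B measured by AlphaLISA bead assay after 16 h compound exposure of THP-1 cells; compounds (final up to 57.5 uM) added 1 h before LPS (250 ng/mL) and ATP (1.25 mM) stimulation; lower signal means less secretion.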
HT1080 IDH1KD tx = kills HT-1080 cells with IDH1 knockdown. hit rate 2% among 360,000. HT-1080 IDH1 knockdown viability, ATP luminescence, 48 h. Potency, µM (titrated, usually from 46.1 µM), inactives show at the top dose activity, negative = toxicity, actives largely listed as cytotoxic;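 further: potency means the concentration at half of the fitted maximal effect; 0% = DMSO wells and -100% = cell-free medium wells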
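Viability of IDH1-knockdown HT-1080 fibrosarcoma cells was assessed by CellTiter-Glo after 48 h at 37 °C with titrated compound; concentration-effect curves were classified by fit quality and response size.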
TDP1 cell noCPT = qHTS for Inhibitors of human tyrosyl-DNA phosphodiesterase 1 (TDP1): qHTS in cells in absence of CPT; DT40 Tdp1-/- hTDP1 cells, no CPT, ATP luminescence, 48 h; Potency, µM (top dose mostly 46.2 µM), for the others: top-dose activity change, negative = growth inhibition, most hits filed as inhibitors; hit rate 15% among 420,000; AID 686978, 2013; further: potency means the concentration at half of the fitted maximal effect; nearly all actives have a fitted effect of over 55% in size
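Chicken DT40 Tdp1-/- cells complemented with human TDP1, screened without camptothecin (DMSO vehicle only), 400 cells/well. Compounds pin-transferred, cells incubated at 37 °C for at least 48 hr. Growth read as ATP-dependent luminescence (CellTiter-Glo, 30 min at RT).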
DT40 TDP1 CPT = DT40-hTDP1 cell growth loss with CPT. chicken DT40 Tdp1-/-;hTDP1 cells + 20 nM CPT, ATP luminescence, 48 h. Potency, µM (doses to about 46.2 µM), without a hit: at the highest dose activity change, negative = growth inhibition, actives largely listed as inhibitors. hit rate 12% among 420,000. AID 686979; further: potency means the concentration at half of the fitted maximal effect; nearly all actives have a fitted effect of over 55% in size
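Chicken DT40 Tdp1-/- cells complemented with human TDP1, 400 cells/well, exposed to compounds plus 20 nM camptothecin for at least 48 h at 37 C; viability read as ATP content by CellTiter-Glo luminescence.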
HT1080-NT tox = kills 2HG-producing HT-1080-NT fibrosarcoma cells. HT-1080-NT fibrosarcoma viability, CellTiter-Glo ATP luminescence, 48 h. Potency, µM (doses to about 46.1 µM), for inactives: at the highest dose activity, negative = less viability, usual class: cytotoxic. hit rate 1.6% among 360,000;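 further: NT is the 2HG producing partner of a matched IDH1 knockdown line; potency means the concentration at half of the fitted maximal effect; 0% = DMSO-treated cells and -100% = media-only wells without cells; nearly all actives have a fitted effect of over 55% in size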
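Compounds were tested in concentration-response format on HT-1080-NT cells for 48 hours at 37 degrees C. Cell viability came from CellTiter-Glo luminescence; curves were classified by r2, response magnitude and activity.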
* hit, by the source's call; ? = inconclusive; nt = not tested or not shown. Unless noted, the call rests on the fitted dose curve; in most records, active means well fitted curve in the direction sought with a large enough effect; inconclusive means small, poorly fitted or top-dose-only effect, or another doubt; inactive means no such curve, though single readings can be large; an effect the other way counts as inactive or inconclusive. Unless noted, on the % scale 0 is the no-effect control and ±100 the full control effect.

SMILES	ELG1 DNA repair	IL-1B inflam inh	HT1080 IDH1KD tx	TDP1 cell noCPT	DT40 TDP1 CPT	HT1080-NT tox
OC[C@H]1O[C@H](c2nc(-c3nc(-c4cccs4)no3)cs2)C[C@@H]1O	nt	-80*	0%	-20%	-17%	5%
Cc1cc(C)cc(NC(=O)CNS(=O)(=O)c2ccc3nc(C)sc3c2)c1	nt	nt	nt	-13%	-6%	nt
Cc1cc(C(C)(C)C)oc1C(=O)OCC(=O)NC1CCCCC1	?	-4	8%	?	?	13%
CCN(CCCNC(=O)c1cc(Nc2ccccc2OC)nc2ccccc12)c1cccc(C)c1	nt	nt	nt	7.3µM*	21µM*	nt
CCOc1ccc(Cl)cc1S(=O)(=O)N1CCC(C(=O)NCc2ccncc2)CC1	-2%	12	19%	-1%	7%	7%
CCn1c(SCC(=O)N2CCC(C)CC2)nnc1-c1ccco1	-5%	5	19%	2%	14%	-1%
Cc1cccc(C)c1-n1nnnc1C(c1ccnc2ccccc12)N1CCN(CC(=O)NC(C)C)CC1 (stereo unspecified)	nt	39	?	-27%	-13%	12%
CC(=O)n1cc([C@@H]2C=C(C(=O)NCc3ccccc3)O[C@H](OCCCCO)C2)c2ccccc21	2%	-1	-4%	18µM*	?	0%
COc1ccc(OC)c(N2CC(O)(c3ccccc3)[N+]3=C2SCCC3)c1 (stereo unspecified)	?	-51*	-25%	?	?	-10%
Cn1c(=O)[nH]c(=O)c2c1nc(CN1CCOCC1)n2CCc1ccccc1	13%	20	6%	8%	-14%	-2%
CCOCCCNC(=O)c1cc(=O)[nH]c2ccc(S(=O)(=O)N3CCCC3)cc12	nt	nt	nt	1%	2%	nt
O=C(COc1ccc(C(=O)c2ccc(F)cc2)cc1)NCc1ccc(F)cc1	?	6	?	4.6µM*	3.3µM*	?
C#Cc1ccc([C@@H]2C=C(C(=O)N3CCN(Cc4ccc5c(c4)OCO5)CC3)O[C@H](OCCCCO)C2)cc1	?	-20	-5%	?	?	7%
CCC(=O)N1CCc2cc(Br)cc(S(=O)(=O)NCCc3ccccc3Cl)c21	nt	nt	nt	21µM*	16µM*	nt
Cc1ccc(S(=O)(=O)N2CCOCC2)cc1NC(=O)COC(=O)c1cnc(Cl)c(Cl)c1	27%	-87*	0%	-12%	-8%	1%
CN1C(=O)c2ccccc2Sc2ccc(NC(=O)COc3ccc(Cl)cc3)cc21	nt	nt	nt	12µM*	21µM*	nt
COCC(=O)N1CCC2(CC1)CCN(c1ccc(-c3ccccc3)cc1)CC2	nt	nt	nt	0.21µM*	?	nt
CN(C(=O)COC(=O)c1cc(=O)[nH]c2ccccc12)c1ccccc1	26%	4	0%	?	-15%	-1%
COc1ccc(OC)c(NC(=O)CCCc2ccccc2)c1	3%	7	9%	2%	9%	7%
COc1ccc(N=Nc2c(N)n[nH]c2N)cc1	?	-53*	11%	-3%	11%	15%
Cc1cc(C)cc(C(=O)N(Cc2nc(-c3ccc(Cl)cc3)no2)C(C)C)c1	nt	nt	nt	18µM*	21µM*	nt
O=c1[nH]c(=O)n(Cc2ccco2)c2c1C(C(F)(F)F)(C(F)(F)F)N=C(c1ccc(F)cc1)N2	-6%	-68*	?	6.5µM*	12µM*	?
COc1ccc(OC)c(NC(=O)C2CCCN(S(C)(=O)=O)C2)c1 (stereo unspecified)	-14%	4	10%	11%	-12%	2%
O=S1(=O)N[C@@H](Cc2ccccc2)COc2cc(N3CC[C@H](O)C3)ccc21	nt	29	2%	?	10%	-3%
Cc1cc(C)n(C(N)=NC(=O)c2ccccc2)n1	nt	18	8%	0%	6%	18%
SMILES	ELG1 DNA repair	IL-1B inflam inh	HT1080 IDH1KD tx	TDP1 cell noCPT	DT40 TDP1 CPT	HT1080-NT tox
C[C@H](O)[C@@H]1C(=O)N2CCc3c([nH]c4ccccc34)[C@@H]2C[C@@H]1N(C)C(=O)c1cc(Cl)cc(Cl)c1	nt	-21	?	18µM*	23µM*	-10%
C=CCN1C(C(=O)c2ccccc2)=C(OC(=O)COc2ccccc2)c2ccccc2S1(=O)=O	?	3	?	?	?	?
C[C@H](NC(=O)c1ccc(C(C)(C)C)cc1)C(=O)N1CCN(C/C=C/c2ccccc2)CC1	?	?	?	21µM*	?	?
Cc1ccc(NC(=O)C2CCN(S(=O)(=O)c3ccc4c(c3)NC(=O)C(C)S4)CC2)c(Cl)c1 (stereo unspecified)	?	?	?	21µM*	13µM*	-26%
COc1ccc(Nc2nc(NC(C)(C)C)nc(N3CCCC3)n2)c(OC)c1	-29%	-24	?	16µM*	23µM*	?
Cc1cccc(-c2noc(-c3ccc(NC4CCCC4)c([N+](=O)[O-])c3)n2)c1	nt	nt	nt	-26%	-25%	nt
CC(C)c1ccc([N+](=O)[O-])cc1S(=O)(=O)N1CCN(C)CC1	-12%	-11	-2%	-1%	-22%	-5%
Cc1occc1C(=O)N/N=C/C1=C(N2CCOCC2)C(=C\c2ccc(Cl)cc2Cl)/CC1	?	-11	7%	7.3µM*	?	6%
Cc1cccc(S(=O)Cc2ccc(C(=O)NC3CCN(Cc4ccccc4)CC3)o2)c1 (stereo unspecified)	-11%	-29	2%	0%	-12%	-1%
C#CCOCCOCCOCCNc1nc(N2CCOCC2)nc(N2CCN(C(=O)[C@H]([C@@H](C)CC)n3cc(CCCCN)nn3)CC2)n1	0%	-12	4%	1%	-18%	9%
CC(=O)N1CCC(C(=O)NCCOc2ccc(C)cc2)CC1	5%	4	24%	1%	11%	16%
CCOc1cc(N2CCOCC2)c(OCC)cc1NC(=O)C(C)Oc1ccccc1 (stereo unspecified)	?	-2	-22%	13µM*	?	-15%
CCN(CC)C(=O)Cn1ncc2c([nH]c3ccc(C)cc32)c1=O	nt	nt	nt	-3%	6%	nt
COc1cc(-c2noc(-c3ccc(NCC4CCCO4)c([N+](=O)[O-])c3)n2)cc(OC)c1OC (stereo unspecified)	nt	nt	nt	3.7µM*	7.3µM*	nt
Nc1nc2ccc(Cl)cc2cc1C(=O)NCCc1c[nH]c2ccccc12	nt	-14	?	?	8.2µM*	?
O=C(Nc1ccc(F)cc1)Nc1nnc([C@@H]2C[C@H](O)[C@@H](CO)O2)s1	nt	0	5%	-6%	-10%	13%
Cc1ccc(-n2nnnc2CNC(=O)c2ccc(F)cc2)cc1C	nt	nt	nt	-1%	-9%	nt
COC(=O)C1=C(C(=O)OC)[C@@H]2N(Cc3ccccc3)c3ccccc3[C@@]23C[C@@H](C(=O)OC)N(C(=O)COCc2ccccc2)C3=N1	?	59	-6%	?	?	-29%
